According to PubChem BioAssay AID720519 (National Center for Advancing Translational Sciences (NCATS), 2013):
Results filed as inconclusive are left out. Calls of active or inactive are those of the source. Calls follow the shape of the dose curve; as a rule, active = well fitted activation curve with a large enough effect; inconclusive = small, poorly fitted or top-dose-only effect; inactive = flat fitted curve, though single readings scatter.

Experiment: qHTS for Inhibitors of Cell Surface uPA Generation: Confirmatory Assay for Cherry-picked Compounds
Details: cell surface uPA activity generation, qHTS confirmation; series mostly up to 115 µM
Method in brief: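 RAW 264.7 cells at 4000/well, incubated overnight, then treated with compounds. After 24 h at 37 C, viability was read by ATPlite luminescence. An increase in signal indicates blocked uPA-dependent LF entry.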

Potency, inactive:
O=C(/C=C/c1cccc(Oc2ccccc2)c1)N1CCOCC1, Cc1cccc(C(=O)NC2CCN(CC(=O)N3CCOCC3)CC2)c1, O=C(Nc1cccc(C2=NCCN2)c1)Nc1cccc(C2=NCCN2)c1, CCc1ccc(OCC(=O)N(Cc2cccs2)C2CCS(=O)(=O)C2)cc1 (stereo not drawn), O=C(O)CNS(=O)(=O)c1ccc2c(c1)Cc1cc(S(=O)(=O)NCC(=O)O)ccc1-2, O=C(N/N=C/c1cccnc1)c1ccccc1[N+](=O)[O-], Clc1ccc(-c2nc3ccccn3c2CN2CCSCC2)cc1, Cc1cc(C)cc(S(=O)(=O)c2cn(C)c3cc(N4CCN(C)CC4)c(F)cc3c2=O)c1, CN(C)S(=O)(=O)c1ccc(NC(=O)COC(=O)CC2CC3CCC2C3)cc1 (stereo not drawn), CC(=O)c1ccc(OCCCCOc2ccc(C(C)=O)cc2)cc1, Nc1cc(=O)[nH]c(SCC(=O)Nc2cccc([N+](=O)[O-])c2)n1, Clc1ccccc1N1CCN(c2ncnc3nc[nH]c23)CC1, C=CCn1c(SCCN2C(=O)c3ccccc3C2=O)nc2scc(-c3ccc(F)cc3)c2c1=O, CC1CCCN(C(=O)c2ccc(-c3ccccc3Cl)o2)C1 (stereo not drawn), O=C(O)CC1(CC(=O)NCc2ccc(Cl)cc2)CCCCC1, CC(C)N1CCc2c(sc(NC(=O)Cc3ccccc3)c2C(N)=O)C1, C[C@H]([C@H](O)c1ccccc1)N(C)C(=O)CN, CCN1CCN(Cc2ccc(NC(=O)c3cc(NC(=O)c4cncc(-c5cccs5)c4)cc(OC)c3)cc2C(F)(F)F)CC1, COc1ccc(/C=N/NC(=O)COc2ccc3ccccc3c2)c(C(=O)O)c1OC, CCOc1ccc(-n2cnc3scc(-c4ccc(OC)c(OC)c4)c3c2=O)cc1, CN(c1ccccc1)S(=O)(=O)c1ccc(C(=O)Nc2nnc(C3CC3)o2)cc1, O=c1[nH]c2c(s1)C(c1ccc(O)cc1)C1C3CCC(C3)C1S2 (stereo not drawn), COc1ccc(NC(=O)CC(C)CC(=O)NCc2ccccc2)c(OC)c1 (stereo not drawn), COC(=O)[C@@]1(Cc2ccc(F)cc2)[C@H]2c3cc(C(=O)N(C)C)n(Cc4c(CO)[nH]cc(C)c4=O)c3C[C@H]2CN1C(=O)c1ccccc1, C/C=C/C(=O)Nc1cccc(C2=NOC3(C2)C[C@@H](C(N)=O)N(C(=O)c2cc([N+](=O)[O-])cc([N+](=O)[O-])c2C)C3)c1 (stereo partly drawn), CCCCNC(=O)C1CCN(S(=O)(=O)c2c(C)noc2/C=C\c2ccc(OC)cc2)CC1, O=C(CCN1CCN(c2ccccc2F)CC1)Nc1ccc(F)cc1, CCOC(=O)C1CCN(C(=O)COC(=O)c2c(C)c(CC)nc3ccccc23)CC1, Brc1ccsc1/C=N/Nc1ccccc1, CNC(=O)[C@@H]1CCC(=O)N1, Cc1ccc(C(=O)NC(=S)Nc2ccc3[nH]c(=O)[nH]c3c2)c(C)c1, COc1ccc(C(=O)NNC(=O)Cc2ccc(Cl)cc2)cc1, Cc1ccc(S(=O)(=O)NC(=O)Nc2nccs2)cc1, OCCN(Cc1ccccc1)CC(O)COc1ccc2c(c1)OCO2 (stereo not drawn), O=C(CCS(=O)(=O)c1ccc2c(c1)NC(=O)CS2)NCCc1ccc(Cl)cc1, COc1cc2c(cc1OC)CN(C(=O)c1ccc(-c3ccccc3)cc1)CC2, Cc1cc(=O)[nH]c(=S)[nH]1, COc1ccc(CC(=O)Nc2nc(C)cs2)cc1OC
